Bioassay records (PubChem BioAssay)
KB-V1 MDR tox: KB-V1 MDR subline cytotoxicity; KB-V1 MDR cells viability, CellTiter-Glo, 72 h; Potency, µM (top dose mostly 46.1 µM), usual class: cytotoxic; actives 3.4% (n = 400,000); note: % is set by controls: 0 for no effect and ±100 for the full control effect; nearly all actives have a fitted effect of over 60% in size
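KB-V1, DMEM (no phenol red) + 10% FBS; cpd pin-transferred, titration series; 72 h, 37 degrees C; CellTiter-Glo, luminescence. Data normalized, curve-fit.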
MCF10A rerep: DNA re-replication induction in MCF 10a cells | MCF 10A DNA re-replication, Hoechst nuclear intensity, 48 h | Potency, µM (titrated, usually from 46.1 µM), without a hit: at the top dose activity, positive = re-replication, hits mostly activators | actives 2.9% (n = 350,000) | AID 624296; note: % of control where 0% means no effect; nearly all actives have a fitted effect of over 50% in size
HT1080 IDH1KD tx: toxicity to HT-1080 IDH1 knockdown cells (counter line) | Potency, µM (doses to about 46.1 µM), inactives show at the top dose activity, negative = toxicity, usual class: cytotoxic | HT-1080 IDH1 knockdown viability, ATP luminescence, 48 h | actives 2% (n = 360,000);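 note: 0% = DMSO wells and -100% = cell-free medium wells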
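HT-1080-IDH1KD cells (IDH1 knocked down), 750/well in RPMI with 5% FBS, treated with compound 48 h at 37 degrees C. Viability by CellTiter-Glo luminescence, normalised to DMSO and no-cell wells; concentration-response curves classed.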
HT1080-NT tox: kills 2HG-producing HT-1080-NT fibrosarcoma cells | HT-1080-NT fibrosarcoma viability, CellTiter-Glo ATP luminescence, 48 h | actives 1.6% (n = 360,000) | Potency, µM (top dose mostly 46.1 µM), for the others: at the top dose activity, negative = less viability, actives largely listed as cytotoxic | AID 686970;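 note: NT is the 2HG producing partner of a matched IDH1 knockdown line; 0% = DMSO-treated cells and -100% = media-only wells without cells; nearly all actives have a fitted effect of over 55% in size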
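750 cells/well, RPMI + 5% FBS; 2 h settle, compound pin-transfer, 48 h at 37 degrees C. CellTiter-Glo 10 min RT, luminescence. Normalized to DMSO and media-only wells.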
SW480 rerep: inducers of DNA re-replication in SW480 colon cancer cells; SW480 DNA re-replication, Hoechst DNA content imaging, 48 h; Potency, µM (doses to about 46.1 µM), without a hit: top-dose re-replication activation, most hits filed as activators; actives 1.8% (n = 340,000); note: % of control where 0% means no effect; nearly all actives have a fitted effect of over 55% in size
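Image-based read-out: total Hoechst fluorescence of nuclei (405 nm excitation, 500-530 nm emission), with hits raising the fraction of high-intensity nuclei. SW480 colon cells incubated 48 hr with compounds at 37 C.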
KB-3-1 cytotox: kills parental KB-3-1 adenocarcinoma cells | KB-3-1 viability, CellTiter-Glo ATP luminescence, 72 h | Potency, µM (titrated, usually from 46.1 µM), hits mostly cytotoxic | actives 1.4% (n = 400,000) | AID 1347075; note: % is set by controls: 0 for no effect and ±100 for the full control effect; nearly all actives have a fitted effect of over 60% in size
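Viability of parental KB-3-1 cells, measured by CellTiter-Glo luminescence, followed a 72 h incubation at 37 °C with pinned compounds in phenol-red-free DMEM containing 10% FBS.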
* hit, by the source's call; i = inactive; ? = inconclusive; . = not tested or not shown. This is a sample that favours compounds with a hit; in the whole collection about 8% have one here. Calls come from the whole dose curve; as a rule, active = well fitted curve in the direction sought with a large enough effect; inconclusive = small, poorly fitted or top-dose-only effect, or another doubt; inactive = no such curve, though single readings can be large; an effect the other way counts as inactive or inconclusive. Potency is the fitted concentration of half-maximal effect.

SMILES | KB-V1 MDR tox | MCF10A rerep | HT1080 IDH1KD tx | HT1080-NT tox | SW480 rerep | KB-3-1 cytotox
CS(=O)(=O)N1CCN(c2ccccc2NC(=O)c2ccc(-c3ccc(Br)cc3)o2)CC1 | 2.6µM* | -3% | ? | -1% | -3% | i
COc1ccc(CNCC(O)(c2ccc(F)cc2)c2ccc(F)cc2)cc1OC | i | 17% | ? | ? | 12% | ?
O=C(Nc1ccc2ccccc2c1)Nc1nnc(-c2ccc(F)cc2)s1 | i | . | . | . | . | ?
COC(=O)c1ccc(Cn2c(=O)cc(C)c3c(C)nn(C)c32)cc1 | i | . | . | . | . | i
Cc1ccc(C(=O)c2cn(CC(=O)NC3CCCCC3)c3nc(C)ccc3c2=O)cc1 | i | . | . | . | . | i
Cc1c(C(=O)Nc2cccc(C(F)(F)F)c2)sc2nc3n(c(=O)c12)CCC3 | i | . | . | . | . | ?
O=C(NCC(c1ccco1)N1CCCC1)c1ccc(Cl)cc1 (stereo not given) | i | -3% | 9% | 4% | -4% | i
COc1cc(CN2CCCCCC2)cc(OC)c1O | i | 4% | -2% | -12% | -3% | i
CCOC(=O)C1=C(N)Oc2ccc3ccccc3c2C1c1ccc(O)c(OC)c1 (stereo not given) | i | ? | ? | 21µM* | 1% | i
O=C(/C=C/c1ccccc1[N+](=O)[O-])c1ccc(F)cc1 | 23µM* | ? | -25% | ? | ? | ?
Cc1ccc2c(c1)[C@H]1[C@H](CO2)[C@H](c2ccccc2)[C@]2(C)C(=O)Nc3cc(F)c(F)cc3C(=O)N12 | i | 5.2µM* | ? | ? | 23µM* | ?
CCc1ccccc1Nc1nc2ccccc2c2nncn12 | i | . | . | . | . | i
Cc1ccnc(NS(=O)(=O)c2ccc(NC(=O)c3ccc([N+](=O)[O-])s3)cc2)n1 | i | 12µM* | ? | ? | 18µM* | 15µM*
COc1ccc(C(=O)NCc2ccc3c(c2)OCO3)cc1S(=O)(=O)NCc1ccc(Cl)cc1 | i | -3% | -11% | -4% | -1% | i
C#CCNC(=O)C[C@@H]1C[C@@]2(C(=O)OCC)CCCC=C2N(Cc2ccccc2)C1=O | ? | . | 1% | 13% | . | i
CCOc1cc(/C=N/Nc2nnc(C)n2N)ccc1OC(C)=O | i | 18µM* | 21µM* | 16µM* | 18% | i
CCc1nc2ccc(C(=O)NCc3ccc(SC)cc3)cc2nc1CC | i | . | . | . | . | i
CC(=O)Nc1cccc(C(=O)OCc2csc(CC(=O)Nc3ccccc3C)n2)c1 | 21µM* | 10% | -9% | 0% | 1% | i
Cc1nc(N)sc1-c1csc(Nc2ccc(Cl)cn2)n1 | 18µM* | ? | ? | ? | 1% | i
Cc1ccc(C)c(NC(=O)C(Sc2nncn2C)c2ccccc2)c1 (stereo not given) | 15µM* | -4% | 12% | 4% | -5% | i
O=C1CCCS(=O)(=O)c2ccccc21 | ? | 5% | 12% | 11% | -1% | i
COc1ccc(OC)c(CCNC(=O)CN2C(=O)COc3ccc(S(=O)(=O)N4CCC(C)CC4)cc32)c1 | ? | . | . | . | . | i
CCc1ccc2c(c1)c(=O)c(S(=O)(=O)c1ccccc1)cn2CC(=O)Nc1cc(C)ccc1C | ? | . | . | . | . | i
CC(C)Cc1nc2oc3c(=O)[nH]cnc3c2c2c1CCCC2 | 18µM* | 1% | -9% | 7% | -83% | i
Cc1ccc(S(=O)(=O)NCC(c2ccco2)N2CCc3ccccc3C2)cc1 (stereo not given) | i | 25% | -3% | -2% | 1% | i
